Sampled rows, rich in hits. Any-hit rate of the full collection: about 3.9%.
ALR H2O2 inh: inhibitors of human sulfhydryl oxidase ALR | inhibition, % (no concentration beside the values) | purified ALR, DTT oxidation, H2O2 HRP-luminol luminescence | 290,000 compounds, 3.8% hits | AID 485317;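 active means mean replicate inhibition above about 79%, with every replicate also reaching it, limit read from the data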
Casp6 inh: caspase-6 (human) enzyme inhibition | 350,000 compounds, 0.53% hits | purified caspase-6, Z-VEID-R110 cleavage fluorescence | P55212 | inhibition, % at 12.5 µM;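 active means mean inhibition across replicates at least about 35%, with every replicate also reaching that limit, limit read from the data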;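 further: 0% = median of neutral control wells and 100% = no fluorescence left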
CDK5 p35 inh: blocks human CDK5/p35 kinase activity | Recombinant CDK5/p35, ADP-Glo luminescence, 60 min | 330,000 compounds, 0.01% hits | inhibition, % at 10 µM | Q00535+Q15078;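 active means highest replicate inhibition of at least 50% and at least 75% of replicates reaching 50%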;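 further: plate controls were DMSO neutral control for no effect and GW8510 at 10 µM for full effect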
Target sequence (Q00535 whole entry, looked up): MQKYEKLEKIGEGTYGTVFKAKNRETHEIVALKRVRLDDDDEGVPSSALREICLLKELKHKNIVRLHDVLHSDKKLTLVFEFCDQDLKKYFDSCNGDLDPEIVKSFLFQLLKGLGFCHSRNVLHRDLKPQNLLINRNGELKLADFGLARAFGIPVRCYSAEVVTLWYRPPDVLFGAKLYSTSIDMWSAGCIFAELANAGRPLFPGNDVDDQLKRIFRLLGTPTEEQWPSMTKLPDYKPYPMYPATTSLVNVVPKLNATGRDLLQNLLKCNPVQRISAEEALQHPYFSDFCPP
Target sequence (Q15078 whole entry, looked up): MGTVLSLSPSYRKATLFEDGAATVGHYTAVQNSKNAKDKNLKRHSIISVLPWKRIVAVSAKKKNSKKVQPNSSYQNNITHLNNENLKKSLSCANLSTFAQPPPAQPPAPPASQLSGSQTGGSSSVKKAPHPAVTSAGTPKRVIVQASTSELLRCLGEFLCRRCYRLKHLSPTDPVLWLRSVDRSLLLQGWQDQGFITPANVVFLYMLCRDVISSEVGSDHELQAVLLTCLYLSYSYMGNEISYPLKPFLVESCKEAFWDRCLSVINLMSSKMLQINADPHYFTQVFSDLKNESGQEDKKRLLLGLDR
NSD2 inh: inhibitors of human histone methyltransferase NSD2; O96028; NSD2 peptide methylation, AlphaScreen, 120 min; inhibition, % at 12.5 µM; 310,000 compounds, 0.54% hits; in the data active means inhibition above about 50%
SUMO Mot1 rescue: blocks SUMOylation pathway, rescuing yeast Mot1-301 growth. S. cerevisiae Mot1-301 growth rescue, ATP luminescence, 38.5C; percent above DMSO median, 100 means doubled. growth rescue, % at 18.8 µM. 320,000 compounds, 1% hits;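 active means every valid replicate shows activation above 250% relative to neutral control wells; inactive means the rest, any valid replicate at or below 250%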;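 further: OY570 slx delta 5 strain wells were the positive control but not used for scaling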
N-glyco inh: N-linked glycosylation inhibition. D54 ERlucT glycosylation luciferase reporter, 24 h; percent of 100 nM tunicamycin response. reporter increase, % at 12.5 µM. 360,000 compounds, 0.23% hits. AID 588692;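 active means mean luciferase reporter signal, scaled so untreated is 0 and the glycosylation-blocking control 100, at or above a set limit in every replicate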;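 further: luciferase carries N-glycosylation sites so blocking glycosylation raises the light; 0% = median of neutral control wells and 100% = median of 100 nM tunicamycin wells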
Active calls of the source: *; · = not tested or not shown.

SMILES	ALR H2O2 inh	Casp6 inh	CDK5 p35 inh	NSD2 inh	SUMO Mot1 rescue	N-glyco inh
NS(=O)(=O)c1ccc(CCNC(=O)CN2CCN(c3ccccc3O)CC2)cc1	99*	3	1	1	-11	0
CCC(=O)N1[C@H](CN(C)C(C)=O)[C@@H](c2ccc(C3=CCCC3)cc2)[C@@H]1CO	·	0	·	·	·	·
O=S(=O)(N[C@H]1CC[C@@H](CCn2cc(-c3cccc(F)c3)nn2)O[C@H]1CO)c1ccc(Cl)cc1	·	2	·	·	·	·
C[C@@H]1CN([C@@H](C)CO)C(=O)c2cc(NS(=O)(=O)c3ccc(F)cc3)ccc2O[C@@H](C)CCCCO[C@@H]1CN(C)C	·	-1	·	·	·	·
COc1ccc(S(=O)(=O)N[C@@H]2CC[C@H](CC(=O)N3CCN(c4ccccc4)CC3)O[C@@H]2CO)cc1	·	-1	·	·	·	·
Cc1cccc(Cn2nnc3ccccc32)c1O	90*	3	-2	·	-18	1
COc1ccc(NC2CCCN(C(=O)CN3CCOC3=O)C2)cc1 (stereo unspecified)	98*	-3	-1	0	6	3
CC(=O)Nc1ccc(SCC(=O)c2ccc(Br)s2)cc1	99*	-2	7	1	7	1
Cc1oc(-c2ccccc2Cl)nc1CSCC(=O)N1CCCC1	75	·	-1	0	8	-15
COc1ccc(Nc2ccc(Cl)cc2)c(C(=O)O)c1	99*	·	-3	3	8	0
CCN(CCNC(=O)C1CCCN(S(=O)(=O)c2cnc[nH]2)C1)c1ccccc1 (stereo unspecified)	98*	-1	0	·	-5	0
COc1ccccc1NC(=S)N(Cc1ccco1)Cc1cc2cc(C)c(C)cc2[nH]c1=O	2	-5	0	-2	4	19
CS(=O)(=O)c1ccc(Nc2nc(C(N)COCc3ccccc3)cs2)cc1 (stereo unspecified)	·	46*	·	3	·	3
O=C1N/C(=C/c2cccn2-c2ccc(F)cc2)C(=O)N1Cc1ccccc1F	10	·	·	0	5	-3
C[C@@H]1CN([C@H](C)CO)C(=O)Cc2cc(NC(=O)Cn3cnnn3)ccc2O[C@H]1CN(C)S(=O)(=O)c1ccccc1	·	1	·	·	·	·
CSc1ccccc1NC(=O)CN(C)C(=O)COc1cccc2cccnc12	-83	45*	0	·	-1	1
O=C(NCc1ccc2c(c1)OCO2)C1CC(=O)N(c2ccc(O)cc2)C1 (stereo unspecified)	99*	·	1	3	30	0
O=C(O)c1ccc(N/N=C/C(Br)=C/c2ccccc2)cc1	98*	4	4	0	0	-6
CCN1CCSc2ccc(C(=O)NCc3ccccc3C)cc21	90*	1	0	·	19	0
CC(C)c1onc(C(=O)NCc2ccc(F)cc2)c1[N+](=O)[O-]	1	·	2	-1	286*	0
Cc1cccc(OCC(=O)Nc2cccc(C(=O)Nc3ccccc3C(=O)O)c2)c1	28	·	1	1	-6	2
CCCN1C(=O)S/C(=C\c2ccc(N3CCOCC3)o2)C1=O	86*	·	2	-3	-7	-1
Cc1c(C2(O)CCCCC2)[nH]c2ccccc12	·	-6	·	·	·	·
Cc1cc(-c2ccccc2)c(C#N)c(N)n1	-8	·	-1	0	413	0
Cc1ccc2[nH]c3c(c2c1)CCCC3NCCO (stereo unspecified)	·	44*	0	49	-16	2
CNC[C@H]1Oc2ccc(NC(=O)Cc3ccccc3)cc2C(=O)N([C@H](C)CO)C[C@H]1C	·	1	·	·	·	·
COc1cc(C(=O)O/N=C2\C=CC(=O)C(C)=C2)cc(OC)c1OC	98*	·	0	0	22	-2
O=C1NN(c2ccc(F)c(Cl)c2)C(=O)/C1=C\c1cccc(OC(=O)c2cccs2)c1	-9	·	-9	·	141	2
